Experiment [1] is described as follows: U-118MG Cancer Cell Toxicity qHTS against the NCATS CANVASS Library (AID 1347351). Further: potency means the concentration at half of the fitted maximal effect. The gist of the method: (§1)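 Viability read-out: CellTiter-Glo luminescence after 72 h compound exposure at 37 °C/5% CO2. Cells plated at 1000/well, 4 h pre-incubation; 11-point titration. Bortezomib served as control.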
In general terms: Quantitative high-throughput screening tests each substance at several concentrations.

A short description of experiment [2]: HEK-293 Cancer Cell Toxicity qHTS against the NCATS CANVASS Library (AID 1347355). Further: nearly all actives have a fitted effect of over 65% in size. Further: potency means the concentration at half of the fitted maximal effect. The method, boiled down: (§2)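 First, 1000 cells go into each well and rest for 4 hours. Next, an 11-point dilution range is pinned in. Plates then incubate 72 hours before CellTiter-Glo addition and luminescence reading.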
The nature of experiment [3]: DH5-alpha competent E. coli microbial cell viability qHTS against the NCATS CANVASS Library (AID 1347377). The note with it: outcome: dose series up to 46.1 µM unless noted. The method, boiled down: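 Bacteria were dispensed at 0.2 OD, then compounds were pin-transferred. Plates were incubated overnight at 37C, after which BacTiter-Glo was added and luminescence measured 20 min later.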

Experiment [4] in a line: qHTS for Antimalaria activity screened against the NCATS CANVASS Library (AID 1347380). Further: nearly all actives have a fitted effect of over 40% in size. Further: potency means the concentration at half of the fitted maximal effect. The gist of the method:
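Compounds are titrated over 11 concentrations onto Dd2 parasite cultures (0.3% parasitemia, 2.5% hematocrit). Growth over 72 h at 37C in low oxygen is measured as SYBR Green DNA fluorescence after lysis.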

Experiment [5] is described as follows: Viability qHTS for inhibitors of the SERCaMP assay screened against the NCATS CANVASS Library (AID 1347400). Further: nearly all actives have a fitted effect of over 70% in size. Further: potency means the concentration at half of the fitted maximal effect. The method, boiled down: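 Seed SH-SY5Y-GLuc SERCaMP MJH297 cells at 1000 per well, incubate 4 h, add compounds across an 11-point range, incubate 48 h at 37C, then add CellTiter-Glo and read luminescence.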
Experiment [6] in a line: HPAF-II Cancer Cell Toxicity qHTS against the NCATS CANVASS Library (AID 1347346). Further: nearly all actives have a fitted effect of over 55% in size. Further: potency means the concentration at half of the fitted maximal effect. The method, boiled down: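 First, HPAF-II cells are plated (1000 cells/well) and held 4 h at 37 degrees C. Next, compounds are pin-transferred as an 11-point series. After 72 h, CellTiter-Glo is added and luminescence measured.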
Experiment [7] is described as follows: Vero-766 cells viability qHTS against the NCATS CANVASS Library: Counterscreen for Zika virus inhibition assay (AID 1347394). Further: nearly all actives have a fitted effect of over 60% in size. Further: potency means the concentration at half of the fitted maximal effect. The gist of the method: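 CellTiter-Glo luminescence, lower signal indicating cytotoxicity. Vero 766 cells without Zika virus, 1000 cells/well, plated overnight, then treated 72 h at 37C across an 11-point series.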
A short description of experiment [8]: OV-SAHO Cancer Cell Toxicity qHTS against the NCATS CANVASS Library (AID 1347348). Further: nearly all actives have a fitted effect of over 55% in size. Further: potency means the concentration at half of the fitted maximal effect. The method, boiled down: as §1
Experiment [9] can be described thus: Panc-1005 Cancer Cell Toxicity qHTS against the NCATS CANVASS Library (AID 1347349). Further: nearly all actives have a fitted effect of over 60% in size. Further: potency means the concentration at half of the fitted maximal effect. The gist of the method: as §1
Experiment [10] in a line: SDT Cancer Cell Toxicity qHTS against the NCATS CANVASS Library (AID 1347365). Further: nearly all actives have a fitted effect of over 60% in size. Further: potency means the concentration at half of the fitted maximal effect. The gist of the method:
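Cytotoxicity is measured from cellular ATP: compounds in an 11-point concentration series are pinned onto SDT cells, incubated 72 hr at 37C, then CellTiterGlo is added and luminescence read.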

Experiment [11] can be described thus: qHTS for Hypoxia signaling pathway (HIF-1) antagonists against the NCATS CANVASS Library (AID 1347374). Further: nearly all actives have a fitted effect of over 60% in size. Further: potency means the concentration at half of the fitted maximal effect. The method, boiled down: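 Antagonism scored as loss of CoCl2-driven (60 uM stock added) HRE beta-lactamase signal, read by CCF4 FRET at 460/530 nm. Compounds were tested in an 11-point series on ME-180 reporter cells for 17 hrs at 37C, with parallel CellTiter-Glo cytotoxicity.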

A short description of experiment [12]: COV-362 Cancer Cell Toxicity qHTS against the NCATS CANVASS Library (AID 1347352). Further: series mostly up to about 38 µM. The method, boiled down:
as §2

Experiment [13] in a line: qHTS for Hypoxia signaling pathway (HIF-1) agonists against the NCATS CANVASS Library (AID 1347375). The gist of the method:
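Cells plated and rested 5 h, compounds pinned in DMSO across 11 concentrations, incubated 17 h at 37C, loaded with CCF4-AM for 2 h, fluorescence read at 460 and 530 nm, then CellTiter-Glo luminescence measured for viability and normalization.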

Experiment [14] is described as follows: UWB1.289 Cancer Cell Toxicity qHTS against the NCATS CANVASS Library (AID 1347347). Further: nearly all actives have a fitted effect of over 60% in size. Further: potency means the concentration at half of the fitted maximal effect. The method, boiled down:
as §1

Experiment [15] in a line: A2780 Cisplatin Sensitive Ovarian Cancer Cell Toxicity qHTS against the NCATS CANVASS Library (AID 1347353). Further: nearly all actives have a fitted effect of over 60% in size. Further: potency means the concentration at half of the fitted maximal effect. The gist of the method:
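Cells are plated at 750 per well and rest for 4 hours. Compounds are added across eleven concentrations, and incubated 72 hours before ATP is quantified by luminescence.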

Records with an inconclusive call do not appear. Calls of active or inactive are those of the source. The call rests on the fitted dose curve; in most records, active means well fitted curve in the direction sought with a large enough effect; inconclusive means small, poorly fitted or top-dose-only effect, or another doubt; inactive means no such curve, though single readings can be large; an effect the other way counts as inactive or inconclusive.

`C=C1C[C@H]2O[C@@H]3[C@@H]4[C@H](CC[C@@](C)(O)[C@@H]42)[C@H](C)COC3(C)[C@@H](OC(=O)CCCCCCC)C[C@H]1O` (stereo not given in full): the Potency result in experiment [1] and in [5] was “inactive” throughout. Also, the Potency is 23.5 µM (active) in experiment [2] and 0.0059 µM (active) in experiment [4]. The outcome in [3] was inactive.

Turning to `CC(C)[C@@H]1CC(=O)c2coc3c2[C@H]1C[C@@H](C)C3=O`, the Potency entry in [6] was “inactive”.

For the compound `CC[C@@H]1[C@H](C)[C@H](c2cc(OC)c(OC)cc2OC)[C@@H](C)[C@H](c2cc(OC)c(OC)cc2OC)[C@]12C=C(OC)C(=O)C=C2OC`, the Potency was 18.8 µM (active) in experiment [6], 2.98 µM (active) in experiment [4] and 20.9 µM (active) in experiment [7].

Turning to `O=C1CCC(=O)N(O)CCCCCNC(=O)CCC(=O)N(O)CCCCCNC(=O)CCC(=O)N(O)CCCCCN1`, the Potency was 7.49 µM (active) in experiment [6]; 11.8 µM (active) in [8]; 8.41 µM (active) in experiment [9]; 4.18 µM (active) in experiment [10]; 4.72 µM (active) in experiment [4]. Further, the Potency entry in experiment [11] is “inactive”.

For the compound `C/C(=C\[C@@H](C)CC/C=C/CC/C=C/C(=O)O)[C@H](O)[C@H](C)C(=O)CCCC1CC(=O)NC(=O)C1`, in [6], the Potency was 6.68 µM (active). For the same compound, the Potency entry in experiment [8], in [1], in experiment [12], in experiment [2], in experiment [4] and in [7] was “inactive” each time. For the same compound, the Potency result in experiment [5] was “inactive”. In addition, the call in [13] was inactive.

Regarding `COc1cc2oc3ccccc3c(=O)c2cc1OC`, the Potency entry in experiment [14], in experiment [8], in experiment [12], in experiment [11] and in experiment [5] was “inactive” each time. For the same compound, the Potency in experiment [1] is 30.6 µM (active); in [4], 0.0049 µM (active). For the same compound, in [13], the outcome was inactive.

As to `CC1=C(C)C(=O)OC(C(C)C2(O)CCC3C4C5OC5C5(O)CC=CC(=O)C5(C)C4CCC32C)C1` (stereo not given), the Potency entry in experiment [6], in [1] and in experiment [7] was “inactive” each time. The Potency in experiment [10] was 13.2 µM (active). For the same compound, the outcome in experiment [13] was inactive.

With `C[C@H](CCC(O)C(C)(O)CO)[C@@]1(O)CC[C@@]2(C)C3=C(CC[C@@]21C)[C@@]1(C)CCC(OC(=O)CCC(=O)O)C(C)(C)[C@@H]1CC3` (stereo not given in full), the Potency entry in [8], in [9], in experiment [1], in experiment [12], in [15] and in experiment [2] was “inactive” in each case. For the same compound, the Potency entry in experiment [5] was “inactive”. Moreover, the Potency in experiment [11] was 14.9 µM (active); in experiment [7], 29.5 µM (active). Further, the compound was classed as inactive in experiment [13] and in experiment [3].

Consider `COc1ccc([C@@H]2c3cc4c(cc3C(=O)[C@H](C)C2C)OCO4)cc1OC` (stereo not given in full), for which the Potency entry in experiment [8] and in experiment [12] was “inactive” in each case. Moreover, the Potency in experiment [2] was 18.7 µM (active). Further, the result in experiment [13] and in [3] was inactive.

`COc1ccc([C@@H]2c3cc4c(cc3C[C@H](C)C2C)OCO4)cc1OC` (stereo not given in full): the Potency entry in experiment [8] and in [1] was “inactive” throughout. The Potency in experiment [15] is 10.5 µM (active); in experiment [5] it was 27 µM (active). The result in [13] and in experiment [3] was inactive.

For `COC(=O)[C@@]1(C)CCC[C@]2(C)c3cc(OC)ccc3CC[C@@H]12`, the Potency result in experiment [14], in experiment [8], in [9], in [1], in experiment [12] and in experiment [15] was “inactive” each time. The Potency result in experiment [2], in experiment [10], in experiment [11], in experiment [7] and in experiment [5] was “inactive” each time. Also, the compound was called inactive in experiment [3].

Regarding `C[C@H](c1cnc(N)[nH]1)c1ccc(O)c2[nH]cc(-c3cnc(-c4c[nH]c5ccccc45)c(=O)[nH]3)c12`, the Potency entry in experiment [14], in experiment [8], in [9], in experiment [1], in experiment [12] and in [15] was “inactive” in each case. The Potency entry in experiment [7] and in experiment [5] was “inactive” in each case.

`C/C(=C\[C@H](C)C(=O)C[C@H](O)CC1CC(=O)NC(=O)C1)[C@@H]1OC(=O)CCCC/C=C/[C@@H](O)C[C@@H]1C`: the Potency in experiment [14] is 9.41 µM (active); in experiment [11], 4.2 µM (active). The outcome in experiment [13] and in experiment [3] was inactive.

Take `C/C=C/c1cc2c(c(=O)o1)C(=O)[C@@H](O)[C@H](C)O2`: the Potency is 16.7 µM (active) in experiment [8], 14.9 µM (active) in [11] and 34 µM (active) in experiment [5]. The Potency result in experiment [1] and in experiment [4] was “inactive” throughout.

For the compound `CC1=C[C@H]2[C@H]3C(=O)C(c4ccc(O)cc4)=C[C@@]3(c3ccc(O)cc3)[C@@H]1C(=O)[C@]2(C)O`, the Potency entry in experiment [8] and in experiment [11] was “inactive” each time. Further, the Potency in experiment [15] is 0.418 µM (active); in experiment [2], 0.235 µM (active); in [4] it was 0.0019 µM (active); in experiment [5], 0.48 µM (active). Besides, the compound was classed as inactive in experiment [3].
